Laboratory results reported in PubChem BioAssay (NCI).
This is part of a sample that, as a whole, favours compounds with a hit. Of some 83,000 tested, about 20% had one in any assay.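 Cell lines were cultured in 96-well plates, exposed to a single compound concentration, and assessed for percent growth 48 hours later.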 Unmarked numbers belong to inactive results. The source made the active and inactive calls. The calls were made as follows: active = growth percent below 10; inactive = the rest.

Columns and labels:
Test in all cases: NCI-60 one-dose screen, 48 h (100 = growth as untreated, 0 = no growth, -100 = all killed)
Settings in all cases: 10 µM unless noted
SR leukemia = tested on: SR leukemia
RPMI-8226 leukemia = tested on: RPMI-8226 leukemia
OVCAR-8 ovarian = tested on: OVCAR-8 ovarian
OVCAR-5 ovarian = tested on: OVCAR-5 ovarian
OVCAR-4 ovarian = tested on: OVCAR-4 ovarian
SK-OV-3 ovarian = tested on: SK-OV-3 ovarian
IGROV1 ovarian = tested on: IGROV1 ovarian
OVCAR-3 ovarian = tested on: OVCAR-3 ovarian
HS 578T breast = tested on: HS 578T breast
NCI/ADR-RES ovarian = tested on: NCI/ADR-RES ovarian
T-47D breast = tested on: T-47D breast
BT-549 breast = tested on: BT-549 breast
MDA-MB-435 melanoma = tested on: MDA-MB-435 melanoma
SW-620 colon = tested on: SW-620 colon
MCF7 breast = tested on: MCF7 breast
HCT-116 colon = tested on: HCT-116 colon
HCC-2998 colon = tested on: HCC-2998 colon
KM12 colon = tested on: KM12 colon

Row | Compound | growth (SR leukemia) | growth (RPMI-8226 leukemia) | growth (OVCAR-8 ovarian) | growth (OVCAR-5 ovarian) | growth (OVCAR-4 ovarian) | growth (SK-OV-3 ovarian) | growth (IGROV1 ovarian) | growth (OVCAR-3 ovarian) | growth (HS 578T breast) | growth (NCI/ADR-RES ovarian) | growth (T-47D breast) | growth (BT-549 breast) | growth (MDA-MB-435 melanoma) | growth (SW-620 colon) | growth (MCF7 breast) | growth (HCT-116 colon) | growth (HCC-2998 colon) | growth (KM12 colon)
1 | O=C(Nc1ccc2ncnc(Nc3ccc(Oc4cccc(F)c4)c(Cl)c3)c2c1)c1ccc(CN2CCOCC2)cc1 | 18.6% | -16.4% (active) | 6.19% (active) | 75.5% | 20.3% | 18.5% | 0.971% (active) | 23.1% | 46.6% | 4.15% (active) | -9.3% (active) | 19.9% | 22% | 38.7% | 10.5% | 13.7% | 69% | 24.6%
2 | O=C1NC(=O)C(=Cc2cn(Cc3ccccn3)c3ccccc23)C(=O)N1 | 93% | 96.1% | 101% | -50.9% (active) | 93.4% | 89.8% | 31.6% | 102% | 94.7% | 100% | 100% | 98.8% | 101% | 105% | 87.6% | 100% | 105% | 106%
3 | C=CCn1c(SCC(=O)Nc2ccc(C(=O)/C=C/c3cc(OC)c(OC)c(OC)c3)cc2)nnc1-c1cc(-c2ccc(S(C)(=O)=O)cc2)nc2ccccc12 | 13.9% | -5.82% (active) | 68.6% | 112% | 94.5% | 127% | 72.8% | 85.9% | 95.3% | 91.3% | 85.6% | 79.4% | 88.6% | 77% | 50.6% | 27.4% | 111% | 75.2%
4 | C=C(C)[C@@H]1CC[C@]2(C(=O)NCC(=O)OC)CC[C@]3(C)[C@H](CC[C@@H]4[C@@]5(C)Cc6c([nH]c7ccccc67)C(C)(C)[C@@H]5CC[C@]43C)[C@@H]12 | 47% | 53.2% | 85.4% | 100% | 66.5% | 84.5% | 85.1% | 64.6% | 95% | 91% | 47.7% | 81.3% | 90% | 83% | 63.5% | 42% | 103% | 79.2%
5 | CC(=O)OCCCCCNc1ccccc1 | 88.4% | 111% | 108% | 97.5% | 92.8% | 109% | 118% | 105% | 107% | 102% | 103% | 102% | 111% | 101% | 109% | 113% | 107% | 94.6%
6 | CNC(=O)NCC1OC(n2cnc3c(NC(=O)Nc4ccccc4)ncnc32)C(O[Si](C)(C)C(C)(C)C)C1O[Si](C)(C)C(C)(C)C (stereo not drawn) | -22.1% (active) | 20.2% | 32.9% | 69.2% | 29.6% | 77.5% | 52.5% | -28.7% (active) | 61% | 31% | 13.6% | 39.7% | 25.9% | 36.4% | 0.294% (active) | 0.332% (active) | -1.37% (active) | -3.66% (active)
7 | COc1cccc(CCC(=O)c2cc3c(N)c(C(=O)Nc4ccccc4)sc3nc2C)c1 | 16.2% | 43.8% | 60.2% | 48.6% | 53.9% | 56.8% | 34% | 18% | 21.5% | 12.2% | 38.2% | 44.8% | -44.5% (active) | 22.2% | 10.5% | 14.4% | 45.1% | 23%
8 | CC(C)[N+](C)(CCOC(COc1ccccc1)COc1ccccc1)C(C)C | 91.5% | 49.3% | 104% | 104% | 78.6% | 105% | 76.6% | 75.4% | 105% | 107% | 85.7% | 80.6% | 91.9% | 102% | 91.4% | 92.2% | 96.7% | 83.5%
9 | Fc1cc(C2=NNC(c3ccc[nH]3)C2)ccc1-n1ccc(C(F)(F)F)n1 (stereo not drawn) | 77.9% | 0.914% (active) | 89% | 96.7% | 93.6% | 112% | 90% | 85.6% | 103% | 90.6% | 76.7% | 92.3% | 98.7% | 98.8% | 83.3% | 98.7% | 104% | 65.6%
10 | FC(F)(F)Oc1cccc(-c2cc(NCCCCCCNc3cc(-c4cccc(OC(F)(F)F)c4)nc4ccc(N5CCCC5)cc34)c3cc(N4CCCC4)ccc3n2)c1 | -40.7% (active) | -34.3% (active) | -50.2% (active) | -29.4% (active) | -72.7% (active) | 89.8% | -64% (active) | -95.9% (active) | -4.44% (active) | 21.6% | -46.4% (active) | 105% | -87.6% (active) | -78.8% (active) | -64.7% (active) | -66.6% (active) | -85.3% (active) | -90.4% (active)
11 | Cc1nc2sc(C(=O)Nc3cccc(Br)c3)c(N)c2cc1C(=O)c1ccc(C(F)(F)F)cc1 | 47% | 88.6% | 72.7% | 82.3% | 6.24% (active) | 91.7% | 73.8% | 83.2% | 40.7% | 80.7% | 95.1% | 95.7% | 87.9% | 72.2% | 70% | 56.1% | 86.9% | 84.8%
12 | CC1(C)CCCN1CCCN1c2ccccc2Sc2ccc(Cl)cc21 | 35.7% | 28.6% | 95.8% | 89.3% | 53.2% | 75.5% | 60.2% | 68.5% | 76.6% | 61% | 68.5% | 56.3% | 51.5% | 79.9% | 45.3% | 33.3% | 56.7% | 56.1%
13 | COc1cc(/C=N/NC(=O)c2ccccc2Nc2cccc(C(F)(F)F)c2)ccc1O | -66.4% (active) | 78.3% | 93.9% | 89.2% | 50% | 69.6% | 111% | 80.6% | 106% | 75.4% | 55.6% | 102% | 81.4% | 101% | 83.9% | 67.2% | 91.4% | 79.5%
14 | CCOc1cc(CNc2ccc(N3CCOCC3)c(C(=O)O)c2)ccc1OC | 94.2% | 100% | 95.2% | 102% | 102% | 120% | 103% | 105% | 95.6% | 102% | 103% | 108% | 104% | 98.5% | 82.2% | 119% | 99.9% | 100%
15 | O=S(=O)(NCCCNc1nccc(-c2c(-c3ccccc3)nc3occn23)n1)c1ccc(Cl)cc1 | 60.9% | 71.2% | 74.4% | 127% | 103% | 83% | 75.7% | 104% | 96.7% | 87.8% | 58.9% | 104% | 64.3% | 108% | 60.5% | 68.4% | 102% | 95.7%
16 | C=Cc1cc[n+](CCCCCCCCCCCC)cc1 | 97.2% | 104% | 112% | 108% | 133% | 144% | 104% | 110% | 108% | 106% | 131% | 116% | 104% | 100% | 106% | 97.6% | 110% | 104%
